Assay results: PubChem BioAssay (NCATS)
Inconclusive results are not listed. Entries that show only a call come without a potency. Unmarked numbers belong to inactive results. Calls of active or inactive are those of the source. The call rests on the fitted dose curve; in most records, active means well fitted curve in the direction sought with a large enough effect; inconclusive means small, poorly fitted or top-dose-only effect, or another doubt; inactive means no such curve, though single readings can be large; an effect the other way counts as inactive or inconclusive.

Assays:
[1] = P-glycoprotein substrates identified in KB-3-1 adenocarcinoma cell line, qHTS therapeutic library screen (AID 1346986); further: nearly all actives have a fitted effect of over 60% in size;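 further: potency is for cytotoxicity meaning loss of cell viability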
Method in brief: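 72 h cell-killing screen, 500 cells/well, CellTiter-Glo luminescence. Paired lines KB-3-1/KB-8-5-11; P-gp dependence checked by tariquidar co-treatment and HEK-293 MDR-19 versus empty-vector cells.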

[2] = P-glycoprotein substrates identified in KB-8-5-11 adenocarcinoma cell line, qHTS therapeutic library screen (AID 1346987); further: nearly all actives have a fitted effect of over 65% in size; on activity change, negative = cytotoxicity: series mostly up to about 44 µM
Method in brief: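 Compounds are pinned in dose-response onto KB-8-5-11 cells (500 cells/well, colchicine-free medium) and left 72 h at 37 degree C. CellTiter-Glo luminescence then yields AC50 values.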
Potency means the concentration at half of the fitted maximal effect.

| Structure (SMILES) | Potency [1] | Potency [2] | outcome [1] | activity change, negative = cytotoxicity [2] |
| --- | --- | --- | --- | --- |
| CC1(C)CC[C@]2(C(=O)O[C@@H]3O[C@H](CO)[C@@H](O)[C@H](O)[C@H]3O)CC[C@]3(C)C(=CCC4[C@@]5(C)CC[C@H](O[C@@H]6O[C@H](C(=O)O)[C@H](O)[C@H](O)[C@H]6O)C(C)(C)C5CC[C@]43C)[C@@H]2C1 (stereo not given in full) | inactive | inactive | – | – |
| CC(=O)Nc1nc(C)c(-c2nc(N3CCCC(O)C3)no2)s1 (stereo not given) | 13 µM (active) | 18.4 µM (active) | – | – |
| C=C1C(=O)OC2CC(C)C(CCC(C)O)=CCC12 (stereo not given) | inactive | inactive | – | – |
| COc1ccc(CN2CCN(CCCSc3cc(C(C)(C)C)c(O)c(C(C)(C)C)c3)CC2)c(OC)c1OC | – | – | inactive [at 9.29 µM] | -16.1% [at 9.29 µM] |
| Nc1nc(Nc2ccc3c(c2)CCC(N2CCCC2)CC3)nn1-c1cc2c(nn1)-c1ccccc1CCC2 (stereo not given) | 11.6 µM (active) | 14.6 µM (active) | – | – |
| COc1c(C(C)C)c(O)c(O)c2c1C(OC)[C@H]1OC(=O)[C@@]23CCCC(C)(C)[C@H]13 (stereo not given in full) | inactive | inactive | – | – |
| C=C1CCC2[C@](C)(CCC[C@@]2(C)C=O)[C@H]1CC/C(C)=C/CO (stereo not given in full) | inactive | inactive | – | – |
| CC#CC(=O)Nc1ccc2ncnc(Nc3cccc(Br)c3)c2c1 | 10.3 µM (active) | 11.6 µM (active) | – | – |
| C=C(COC(=O)C(O)C(O)CN)C12OC1C1(C)C(=CC2=O)C(O)C(O)CC1C (stereo not given) | inactive | inactive | – | – |
| C=C1C(=O)O[C@@H]2/C=C(/C)[C@@H](OC(C)=O)C/C=C(\C)C[C@@H](OC(=O)/C(=C/CO)CO)[C@@H]12 | inactive | inactive | – | – |
